The campaign covered roughly 52,000 compounds. About 4,300 (8.3%) were called active. Cut-off read from the data, not from the text of the source: active = survival mostly below about 52% (no sharp cut-off); inactive = mostly above about 56%. This excerpt belongs to a sample that is enriched for actives.
test system: DeltatarO mutant; test: S. aureus survival, RN4220 and DeltatarO strains – OD600, teichoic acid synthesis inhibitors, primary screen (AID 463173); conditions: S. aureus RN4220 wild type/DeltatarO growth, OD600, 18 h, stronger effect = lower value, screened at 18.75 µg/mL (by protocol)

Structure (SMILES) | survival
CN(C)c1cccc(C(=O)Nc2nc3ccc(S(=O)(=O)N4CCCC4)cc3s2)c1 | 135% (inactive)
c1cc(CNC2CCCCC2)co1 | 72% (inactive)
COC(=O)c1ccc(C2c3c(-c4ccc(Br)cc4)n[nH]c3C(=O)N2c2ccc(Cl)cc2)cc1 (stereo unspecified) | 93% (inactive)
CC(=O)c1ccc(NC(=O)Cn2cc(S(=O)(=O)Cc3ccccc3Cl)c3ccccc32)cc1 | 74% (inactive)
O=C(Cc1ccccc1)Nc1nnc2n1CCS2 | 71% (inactive)
CC(C)Oc1ccc(CNC(=O)Nc2ccc3c(c2)N(C)C(=O)c2ccccc2S3)cc1 | 94% (inactive)
O=C(Nc1nc2ccc(F)cc2s1)c1nc(S(=O)(=O)Cc2ccccc2F)ncc1Cl | 80% (inactive)
COC(=O)c1cc(S(=O)(=O)N2CCN(c3cc(Cl)ccc3C)CC2)c[nH]1 | 12% (active)
CCOc1ccc(NC(=O)CN2CCSc3ccc(S(=O)(=O)N4CCCC4)cc32)cc1 | 76% (inactive)
C=CCc1ccccc1OCC(O)CN1CCN(c2ccccc2)CC1 (stereo unspecified) | 83% (inactive)
COc1ccccc1N1CCN(C(=O)c2cc3c(-c4ccccc4F)nn(C)c3s2)CC1 | 46% (active)
CCN(c1cc(C)cc(C)c1)S(=O)(=O)c1nnc(NC(=O)c2ccco2)s1 | 52% (inactive)
CCOC(=O)c1cccc(NC(=O)c2cc3cc4cc(OC)ccc4nc3s2)c1 | 76% (inactive)
CC(C)Oc1ccc(NC(=O)c2cc3ccccc3o2)cc1 | 40% (active)
COCCNC(=O)C1CCN(Cc2cc3ccccc3n2Cc2ccc(C)cc2)CC1 | 99% (inactive)
CCc1cccc(NC(=O)C(Cc2ccccc2)NS(=O)(=O)c2cccs2)c1 (stereo unspecified) | 44% (active)
Cc1cc(OCC(O)CN2CCN(c3cccc(Cl)c3)CC2)ccc1Cl (stereo unspecified) | -1% (active)
Cc1[nH]c2ccc(F)cc2c1CCNC(=O)c1cc2cc(Cl)ccc2oc1=O | 52% (inactive)
O=c1ccnc(NCCc2ccccc2)[nH]1 | 104% (inactive)
Cc1cccc(NC(=O)Cn2c(=O)n(CCCCCC(=O)NCc3ccccc3)c(=O)c3sccc32)c1 | 62% (inactive)
COc1ccc(S(=O)(=O)N2CCN(C)CC2)c(Cl)c1Cl | 75% (inactive)
O=C(CSc1nccn1Cc1ccccc1)Nc1ccc2c(c1)OCCO2 | 71% (inactive)
CSc1ncc(C(=O)Nc2ccc(F)cc2F)c(-c2ccccc2)n1 | 71% (inactive)
Cc1ccc(S(=O)(=O)N2CCN(Cc3ccc4c(c3)OCO4)CC2)cc1 | 70% (inactive)

Structure (SMILES) | survival
COc1ccc(-c2cc(C(=O)Oc3cccc(C)c3)c3ccccc3n2)cc1 | -2% (active)
CN(C)C(=O)Cn1nc(-c2ccccc2)c2ccccc2c1=O | 92% (inactive)
Cc1c(Cl)cccc1NC(=O)Cn1c(CCC(=O)O)ccc1-c1cccs1 | 50% (inactive)
O=C(O)c1ccccc1C(=O)N1CCC(C(=O)c2ccccc2)CC1 | 104% (inactive)
CN(C)c1ccc(/C=C/c2nc(-c3ccccc3O)n(-c3ccccc3)n2)cc1 | 42% (active)
Cc1ccc(NC(=O)CCN2CCN(CCO)CC2)cc1C | 54% (inactive)
CCC1CN(C(=O)NCc2ccccc2)c2cc(Cl)ccc2O1 (stereo unspecified) | 46% (active)
COc1ccc(Br)cc1CNC(=O)C(C)n1nc(C)n2c(cc3occc32)c1=O (stereo unspecified) | 46% (active)
CCOC(=O)c1c(SCC(=O)Nc2nc3ccccc3s2)nc(=O)[nH]c1C | 6% (active)
COc1ccc(-c2cc(C(=O)NCCc3ccccc3)c3c(-c4ccccc4)[nH]nc3n2)cc1 | 87% (inactive)
CCN(CC)CCn1c(=N)n(CC(O)COc2ccccc2C)c2ccccc21 (stereo unspecified) | 80% (inactive)
Cc1ccc(-n2cc(C(=O)OCc3ccc(Cl)cc3)c3ccccc3c2=O)cc1 | 67% (inactive)
CCOC(=O)C1CCN(c2nc3ccccc3nc2Cl)CC1 | -24% (active)
O=C(CN(C(=O)Cn1nnc(-c2ccc(F)cc2)n1)c1ccccc1C(F)(F)F)NCc1ccco1 | 98% (inactive)
CC(=O)c1ccc(N2CCN(S(=O)(=O)c3cc(-c4onc(C)c4C)ccc3C)CC2)cc1 | 84% (inactive)
CCS(=O)(=O)N1CCc2cc(C(=O)Nc3ccc(C)c(Cl)c3)ccc21 | 98% (inactive)
NC(=O)CSc1nc2c(oc3ccccc32)c(=O)n1-c1ccccc1F | 59% (inactive)
Cc1ccc(NC(=O)c2nc(S(=O)(=O)Cc3ccc(F)cc3)ncc2Cl)cc1C | 84% (inactive)
CCC(C(=O)NC1CCCC1)N(C(=O)Cn1nnc(-c2cccs2)n1)c1cnc2ccccc2c1 (stereo unspecified) | 92% (inactive)
Cc1ccc2[nH]c(=O)c(CN(Cc3ccccc3)C(=O)c3ccco3)cc2c1 | 103% (inactive)
Cc1ccc(-c2cn3c(n2)sc2cc(C(=O)NCCCN4CCCCC4)ccc23)cc1 | -3% (active)
CC(=O)N1c2ccc(S(=O)(=O)NCC3CCC(C(=O)NCCC(C)C)CC3)cc2CC1C (stereo unspecified) | 102% (inactive)
Cc1cccc(OCC(=O)Nc2nnc(S(=O)(=O)N3CCc4ccccc43)s2)c1 | 16% (active)
CN1C(=O)CC(=O)N(C)c2cc(S(=O)(=O)N(C)Cc3ccccc3)ccc21 | 3% (active)

Structure (SMILES) | survival
O=C(Nc1cccc(C(=O)OCc2cc(=O)n3nc(C4CC4)sc3n2)c1)c1cccc(Cl)c1 | 80% (inactive)
COc1cc(C(=O)NCC(c2cccnc2)N2CCc3ccccc3C2)cc(OC)c1OC (stereo unspecified) | 76% (inactive)
CC(C)(C)c1ccc(C(=O)N2CCC(C(=O)O)CC2)cc1 | 68% (inactive)
COc1ccc(Nc2nc(-c3ccc(C)cc3)nc3ccccc23)c(OC)c1 | 75% (inactive)
COC(=O)CN1C(=O)CSc2ccc(S(=O)(=O)Nc3cccc(Br)c3)cc21 | 37% (active)
Nc1nc(N)c(S(=O)(=O)c2ccccc2)c(Nc2ccc(F)cc2)n1 | 72% (inactive)
O=C1C(=Cc2ccc3c(c2)OCO3)C(=O)c2ccccc21 | 64% (inactive)
Cc1cc(Nc2ccc(C)c(Cl)c2)n2nc(-c3ccccc3)nc2n1 | 57% (inactive)
CC(=O)c1ccc(NC(=O)CSc2nc(=O)n(Cc3ccccn3)c3c2CCC3)cc1 | 67% (inactive)
Cc1ccc(NC(=O)CSc2nc(=O)n(Cc3cccnc3)c3c2CCC3)cc1F | 67% (inactive)
Cc1ccc(-n2c(=O)c3oc4ccccc4c3n(CC(=O)Nc3ccccc3)c2=O)cc1C | 54% (inactive)
CCOC(=O)Cc1c(C)nc2c(-c3ccc(Cl)cc3)c(C(F)(F)F)nn2c1C | 63% (inactive)
O=C(Cc1ccc(F)cc1)N1CCC(c2nc3c(nnn3Cc3ccc(F)cc3)c(=O)[nH]2)CC1 | 66% (inactive)
O=c1c2sc3ccccc3c2n(Cc2cccc(Cl)c2)c(=O)n1Cc1ccc(F)cc1 | 68% (active)
Cc1cc(C)cc(NC(=O)Cn2c(C)cc(C)c(C#N)c2=O)c1 | 89% (inactive)
CCOC(=O)c1[nH]c2ccccc2c1NC(=O)c1cc(OCC)c(OCC)c(OCC)c1 | 97% (inactive)
O=C(NCCc1ccc(Cl)cc1)c1cc2c(s1)-c1ccccc1OC2 | 61% (inactive)
CCCn1c2ccccc2c2cnn(CC(=O)NCc3cc(OC)ccc3OC)c(=O)c21 | 122% (inactive)
O=C(NCc1ccccc1Cl)c1ccc2c(c1)NC(=O)C(CS(=O)(=O)Cc1ccc(F)cc1Cl)N2 (stereo unspecified) | 81% (inactive)
Cn1c(=O)c2c(-c3ccc(Br)cc3)n(CCc3ccccc3)cc2n(C)c1=O | 89% (inactive)
COc1ccc(NS(=O)(=O)c2nnc(NC(=O)c3ccccc3F)s2)cc1 | 72% (inactive)
CN1CCN(C(=O)C(=O)Nc2c3c(nn2-c2cccc(Cl)c2)CSC3)CC1 | 76% (inactive)
CCCN(C(=O)c1cn(CC(C)C)c(=O)c2cc(OC)c(OC)cc12)c1cccc(C)c1 | 152% (inactive)
O=C(CSc1nc(-c2cccs2)cc(C(F)(F)F)n1)Nc1ccccc1Cl | 121% (inactive)

Structure (SMILES) | survival
O=C(N/N=C/c1ccc(OC(=O)c2ccco2)cc1)c1ccccn1 | 92% (inactive)
COc1ccc(C2=CC(c3ccccc3Cl)n3nc(-c4ccc(C)cc4)nc3N2)cc1 (stereo unspecified) | 91% (inactive)
CCOC(=O)c1[nH]c2ccccc2c1NC(=O)c1ccc(OC)c(OC)c1 | 131% (inactive)
Cc1cc(C)c(NC(=O)C2CCN(C(=O)N3CC(C)Oc4ccc(Cl)cc43)CC2)c(C)c1 (stereo unspecified) | 56% (inactive)
COc1cc2nc(SCc3ccc(C)cc3)n3nc(CCn4nc(C)cc4C)nc3c2cc1OC | 58% (inactive)
Cc1sc2ncn(CC(=O)N3CCN(c4cccc(Cl)c4)CC3)c(=O)c2c1S(=O)(=O)N1CCC(C)CC1 | 149% (inactive)
CCOCCCN1C(=O)CN(C2CCCCCC2)C(=O)C1c1ccc(OCC)c(OC)c1 (stereo unspecified) | 122% (inactive)
COc1ccccc1N1CCN(CC(O)COc2cc(C)cc(C)c2)CC1 (stereo unspecified) | 71% (inactive)
CNC(=O)C1CCC(Cn2c(=O)[nH]c3ccsc3c2=O)CC1 (stereo unspecified) | 99% (inactive)
Cc1ccc(NC(=O)COc2ccc3oc4c(c3c2)CCCC4)c(C)c1 | 88% (inactive)
O=C(Nc1cccc(-c2nc3ccccc3[nH]2)c1)c1ccccc1F | 29% (active)
O=C(NCCc1ccccc1)c1cc(-c2ccccc2)nc2n[nH]c(-c3ccccc3)c12 | 55% (inactive)
Cc1cc(Nc2cccc(C(F)(F)F)c2)nc2ccc(NC(=O)c3ccc(=O)[nH]c3)cc12 | 37% (active)
Cc1ccc(Cl)cc1-n1c(=O)c2sc3ccccc3c2n(CC(=O)NC2CCCC2)c1=O | 13% (active)
Cc1oc(-c2cccc(Cl)c2)nc1CS(=O)(=O)CC(=O)NCc1ccccc1Cl | 49% (inactive)
COC(=O)c1sc2nc3ccccc3cc2c1N | 93% (inactive)
Cc1nc2nc(SCC(=O)NCc3ccccc3Cl)nn2c(C)c1Cc1ccccc1 | 64% (inactive)
O=C(CSc1oc(-c2ccccc2)nc1S(=O)(=O)c1ccc(Cl)cc1)c1ccccc1 | 44% (active)
Cc1ccccc1NC(=O)C(=O)NCC1(c2ccccc2)CCCC1 | 73% (inactive)
CNc1oc(/C=C/c2cc(OC)c(OC)c(OC)c2)nc1C#N | 69% (inactive)
Cc1cc(C)n2c(Nc3ccccc3)c(-c3ccccc3)nc2n1 | 72% (inactive)
CCc1cccc(C)c1NC(=O)CN(C)S(=O)(=O)c1cccc2nsnc12 | 89% (inactive)
Cc1cc(C)cc(N2CCn3c2nc2c3c(=O)n(CCCc3ccccc3)c(=O)n2C)c1 | 67% (inactive)
Cc1cc(C)c2[nH]c(=O)c(CN(Cc3ccco3)C(=S)NCCCN3CCOCC3)cc2c1 | 78% (inactive)

— PubChem BioAssay AID463173 (ICCB-Longwood Screening Facility, Harvard Medical School, 2010)
